{
  "source": "PubChem BioAssay AID504832",
  "about": "(National Center for Advancing Translational Sciences (NCATS), 2011)",
  "note": "In all, about 310,000 compounds went through this assay and about 18,000 (5.8%) were called active. About 22% were inconclusive and are not listed. Calls come from the whole dose curve; as a rule, active = well fitted inhibition curve with a large enough effect; inconclusive = small, poorly fitted or top-dose-only effect, or another doubt; inactive = no such curve, though single readings can be large or run the other way. The list comes from a sample in which actives are over-represented; it also holds similar structures and randomly drawn compounds. A call without a number means that no potency is given here. Potency is the fitted concentration of half-maximal effect.",
  "data": [
    {"experiment": "Primary qHTS for delayed death inhibitors of the malarial parasite plastid, 48 hour incubation", "conditions": "P. falciparum luciferase growth in erythrocytes; series mostly up to 28.7 µM", "how_it_was_run": "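First compound was added to culture medium, then infected red cells at 0.1% parasitemia and 2% hematocrit (final). After incubation at 37 C under 5% CO2, luciferase detection reagent was dispensed and light output recorded.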", "values": [
      {"smiles": "COc1ccc(NC(=O)c2cnc(NS(=O)(=O)c3ccccc3)nc2)cc1", "Potency": "inactive"},
      {"smiles": "COc1ccc(C)cc1NC(=S)N1CCOCC1", "Potency": "inactive"},
      {"smiles": "COc1ccc2oc(=N)c(C(=O)Nc3ccc(Br)cc3)cc2c1", "Potency": "inactive"},
      {"smiles": "O=C(COC(=O)c1cccc(Cl)c1)Nc1ccc2[nH]c(=O)[nH]c2c1", "Potency": "inactive"},
      {"smiles": "CC1CC(C)CN(C(=O)CCNC(=O)Cn2cnc3ccccc3c2=O)C1", "note": "(centres undefined)", "Potency": "inactive"},
      {"smiles": "COc1ccc(-c2cn(-c3ccc(C)cc3)c(=O)n2CC(=O)Nc2ccc(OC)c(OC)c2)cc1", "Potency": "14.7 µM (active)"},
      {"smiles": "CSc1ccccc1NC(=O)c1cnc2sc(C)cn2c1=O", "Potency": "inactive"},
      {"smiles": "COc1ccc(S(=O)(=O)N2CCCC(C(=O)N3CCN(C)CC3)C2)cc1C", "note": "(centres undefined)", "Potency": "inactive"},
      {"smiles": "O=C(Nc1ccccc1)N(Cc1cccnc1)Cc1ccco1", "Potency": "inactive"},
      {"smiles": "CCOc1ccc2[nH]c(C(=O)N/N=C/c3cccc(OC)c3OC)cc2c1", "Potency": "inactive"},
      {"smiles": "COc1cc(C(=O)NNC(=O)c2ccc(S(=O)(=O)N3CCCCC3)cc2)cc(OC)c1OC", "Potency": "inactive"},
      {"smiles": "Cc1cc(Cl)c2oc(C(=O)NC(C)c3ccncn3)c(C)c2c1", "note": "(centres undefined)", "Potency": "inactive"},
      {"smiles": "O=C(OC1CCOC1=O)c1cccc(S(=O)(=O)Nc2ccc(F)cc2)c1", "note": "(centres undefined)", "Potency": "inactive"},
      {"smiles": "CCN1/C(=C/c2ccc3ccc(C)cc3[n+]2CC)Sc2ccccc21", "Potency": "1.17 µM (active)"},
      {"smiles": "C#CCOc1ccccc1/C=C1/C(=O)ON=C1C", "activity change, negative = inhibition": "-13.9% [at 0.00184 µM] (inactive)"},
      {"smiles": "CCc1nc2cccnc2n1-c1ccc(C(=O)O)cc1", "Potency": "inactive"},
      {"smiles": "CCOC(=O)c1c(-c2ccc(C)cc2)csc1/N=C(\\C)C1=C(O)c2ccccc2C1=O", "Potency": "inactive"},
      {"smiles": "CCN1CCN(CCNC(=O)c2ccc(/C=C3/Sc4ccccc4N(Cc4cccc(C)c4)C3=O)cc2)CC1", "Potency": "11.7 µM (active)"},
      {"smiles": "O=C(CCc1nnc(Cc2ccc3c(c2)OCO3)o1)NCCc1ccccc1Cl", "Potency": "inactive"},
      {"smiles": "CCCCNC(=O)N1CCCC(N(C)CCc2ccc(OC)c(OC)c2)C1", "note": "(centres undefined)", "Potency": "inactive"},
      {"smiles": "CCN(CC)c1ccc2c(Nc3ccccc3)c(C=O)c(=O)oc2c1", "Potency": "inactive"},
      {"smiles": "CCCNC(=O)COc1coc(CN2CCN(Cc3ccccc3)CC2)cc1=O", "Potency": "inactive"},
      {"smiles": "CC(C)n1ncc2c(C(=O)NCc3ccccc3CN(C)C)cc(C3CC3)nc21", "Potency": "11.7 µM (active)"},
      {"smiles": "CCN(c1ccccc1)S(=O)(=O)c1cccc(C(=O)NCc2ccccc2CN2CCOCC2)c1", "Potency": "13.1 µM (active)"},
      {"smiles": "Cc1cc(C(F)F)nn1CC(=O)NC1CCCCCC1", "Potency": "inactive"},
      {"smiles": "COc1ccc(CCNC(=S)N2CCN(S(=O)(=O)c3ccc(F)cc3)CC2)cc1", "Potency": "2.62 µM (active)"},
      {"smiles": "COc1ccccc1-c1n[nH]c2c1[C@H](C)CC[C@H]2C(C)C", "Potency": "inactive"},
      {"smiles": "NC(=O)C1CCN(C(=O)COc2cccc3cccnc23)CC1", "Potency": "inactive"},
      {"smiles": "Cc1ccc(NS(=O)(=O)c2ccc3c(c2)oc(=O)n3C)c(C)c1", "Potency": "inactive"},
      {"smiles": "CSc1nc(N)c(C#N)c(-c2ccccc2Cl)c1C#N", "Potency": "inactive"},
      {"smiles": "Cc1cnc(C(=O)Oc2cccc(Cl)c2Cl)cn1", "Potency": "inactive"},
      {"smiles": "Cc1cccc(N(C(=O)c2sc(C)nc2C)C(C(=O)NCC2CCCO2)c2ccccc2)c1", "note": "(centres undefined)", "Potency": "inactive"},
      {"smiles": "CCS(=O)(=O)N1CCN(C(=O)c2cccs2)CC1", "Potency": "inactive"},
      {"smiles": "CC(C)N(Cc1ccccc1)C(=S)Nc1ccc(OC(F)F)cc1", "Potency": "inactive"},
      {"smiles": "CCC(NC(=O)c1cc(COc2ccc(F)c(F)c2)on1)c1ccncc1", "note": "(centres undefined)", "Potency": "inactive"},
      {"smiles": "CN1CCN(C(c2cc3cc4c(cc3[nH]c2=O)OCCO4)c2nnnn2C2CCCC2)CC1", "note": "(centres undefined)", "Potency": "inactive"},
      {"smiles": "Cc1cc(C)c(S(=O)(=O)N2CCC(C(=O)OCc3c(C)noc3C)CC2)c(C)c1", "Potency": "11.7 µM (active)"},
      {"smiles": "O=C(CSc1nnc(-c2ccco2)n1CC1CCCO1)c1ccccc1", "note": "(centres undefined)", "Potency": "inactive"},
      {"smiles": "O=C(CN1C(=O)S/C(=C\\c2ccccc2F)C1=O)NCCCn1ccnc1", "Potency": "inactive"},
      {"smiles": "CCOC(=O)c1ccccc1C(=O)N1CCOCCOCCOCC1", "Potency": "inactive"},
      {"smiles": "CC(=O)NCc1ccc(-c2csc(NC(=O)CCCc3nc4ccccc4c(=O)[nH]3)n2)cc1", "Potency": "9.28 µM (active)"},
      {"smiles": "COc1cc(C(=O)NCC2(c3ccccc3)CCCC2)ccc1OC(C)C", "Potency": "14.7 µM (active)"},
      {"smiles": "Cc1ccc(O)c(NC(=O)COc2cc(C)ccc2C)c1", "Potency": "2.94 µM (active)"},
      {"smiles": "CC(C(=O)NC1CCCCC1)N1C(=O)c2cccc3cccc1c23", "note": "(centres undefined)", "Potency": "inactive"},
      {"smiles": "COc1ccc(-c2ocnc2C(=O)Nc2ccc3c(c2)CCC3)cc1", "Potency": "inactive"},
      {"smiles": "Cc1ccccc1NC(=O)COc1cccc2c1CCNC2=O", "Potency": "inactive"},
      {"smiles": "CCCCCCCCCCCCN1C(=O)CSC1c1cccnc1", "note": "(centres undefined)", "Potency": "1.85 µM (active)"},
      {"smiles": "O=C(Nc1ccccc1Cl)Nc1cccc2cccnc12", "Potency": "inactive"},
      {"smiles": "CC1=C(C(N)=O)C(c2ccc(Br)cc2)n2ncnc2N1", "note": "(centres undefined)", "activity change, negative = inhibition": "5.11% [at 0.00184 µM] (inactive)"},
      {"smiles": "Cc1cc(CNC(=O)C2CCC(=O)N(CCc3ccc(Cl)cc3)C2)no1", "note": "(centres undefined)", "Potency": "inactive"},
      {"smiles": "CCC(=O)Nc1ccc(S(=O)(=O)Nc2c(NC)c3ccccc3oc2=O)cc1", "Potency": "inactive"},
      {"smiles": "Cc1cccc(OCC(=O)NCCNC(=O)c2cccnc2)c1", "Potency": "inactive"},
      {"smiles": "CCCN1C(=O)C(Cc2nc3ccccc3c(=O)n2-c2ccccc2)c2cc(C)ccc21", "note": "(centres undefined)", "Potency": "13.1 µM (active)"},
      {"smiles": "COCCC(=O)N1CCC(Oc2ccc(C(=O)NCc3ccon3)cc2)CC1", "Potency": "inactive"},
      {"smiles": "COc1ccc(C(=O)NNc2cc(C)nc(NNC(=O)c3ccc(OC)cc3)n2)cc1", "Potency": "inactive"},
      {"smiles": "COc1ccc(C(=O)NC(C)CCc2ccccc2)c(OC)c1", "note": "(centres undefined)", "activity change, negative = inhibition": "-23.8% [at 0.00184 µM] (inactive)"},
      {"smiles": "COc1cc(C2NC(=O)NC(c3ccccc3)=C2C(C)=O)c(Br)cc1OCC(N)=O", "note": "(centres undefined)", "Potency": "inactive"},
      {"smiles": "O=C(NCCCn1ccnc1)Nc1ccc(Cl)cc1Cl", "Potency": "inactive"},
      {"smiles": "CCOc1ccc(C(=O)CCC(=O)NC2=NCCS2)cc1", "Potency": "inactive"},
      {"smiles": "CCCCNC(=O)C1(O)c2ccccc2NC(=O)N1c1ccc(Cl)cc1", "note": "(centres undefined)", "Potency": "inactive"},
      {"smiles": "CC1(C)Cc2c(sc(NC(=O)C(=O)N3CCOCC3)c2C#N)CO1", "Potency": "inactive"},
      {"smiles": "CCOc1ccc(N2C(=O)CC(N(CCc3ccc(OC)c(OC)c3)C(=S)Nc3ccccc3)C2=O)cc1", "note": "(centres undefined)", "Potency": "10.4 µM (active)"},
      {"smiles": "O=C(Cn1cnc2ccccc2c1=O)Nc1cccc(S(=O)(=O)N2CCCCC2)c1", "Potency": "inactive"},
      {"smiles": "CCCNC(=O)c1ccc(N2CCC3(CC2)CC(c2ccc(Cl)cc2)=NO3)c([N+](=O)[O-])c1", "Potency": "inactive"}
    ]}
  ]
}
